The results in this text go back to PubChem BioAssay (NCATS).

A short description of test [1]: Cytotoxicity counterscreen for inhibitors of SARS-CoV-2 cell entry (AID 1645845; calls by dose curve; further: nearly all actives have a fitted effect of over 50% in size). The settings on record: cell viability (SARS-CoV-2 entry assay cells); series mostly up to 57.1 µM. In short, it runs like this:
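48 h compound treatment (after 1 h preincubation), HEK293-ACE2 cells, 37 C/5% CO2; ATP luminescence endpoint; normalized to cell wells and media blanks.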

The target of test [2] is Cytochrome P450 2D6 (Homo sapiens) (UniProt P10635). As to the kind of experiment: Cytochrome P450 family 2 subfamily D member 6 (CYP2D6) small molecule antagonists: luciferase biochemical (cell-free) qHTS assay (AID 1645840; active means well fitted curve in the direction sought with a large enough effect in the repeat runs; an effect the other way counts as inactive or inconclusive; further: nearly all actives have a fitted effect of over 55% in size; further: potency means the concentration at half of the fitted maximal effect). As to conditions: P450-Glo CYP2D6 enzyme, luciferin luminescence, 1 h; series mostly up to 57.4 µM. The procedure, abridged: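 P450-Glo luminescent screen: recombinant CYP2D6 enzyme–proluciferin substrate mix preincubated with compound 10 min at room temperature, then NADPH regeneration added for 1 h at room temperature. Detection reagent added for 20 min; luciferin light read as relative luminescence units.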
Sequence of Cytochrome P450 2D6 (Homo sapiens) (P10635 whole entry, looked up): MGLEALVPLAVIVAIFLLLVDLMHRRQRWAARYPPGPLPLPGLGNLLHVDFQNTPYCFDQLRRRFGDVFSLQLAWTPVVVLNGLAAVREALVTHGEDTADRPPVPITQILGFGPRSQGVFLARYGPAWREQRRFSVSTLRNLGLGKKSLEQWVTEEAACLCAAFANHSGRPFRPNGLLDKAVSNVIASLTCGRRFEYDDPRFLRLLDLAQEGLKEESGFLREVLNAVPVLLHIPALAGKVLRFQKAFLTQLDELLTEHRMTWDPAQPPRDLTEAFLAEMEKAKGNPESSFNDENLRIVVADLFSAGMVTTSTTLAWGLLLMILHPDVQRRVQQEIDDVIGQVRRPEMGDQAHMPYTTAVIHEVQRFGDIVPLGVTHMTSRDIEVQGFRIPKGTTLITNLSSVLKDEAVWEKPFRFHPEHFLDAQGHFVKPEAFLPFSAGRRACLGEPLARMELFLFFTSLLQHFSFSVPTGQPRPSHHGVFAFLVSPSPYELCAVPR
A general note: In qHTS, concentration-response curves come from the screen itself.

The nature of test [3]: Primary qHTS for inhibitors of nuclear receptor binding SET domain protein 2 (NSD2) in an isogenic RCH-ACV NSD2 p.E1099K mutant (9B) (AID 1645876). Further: nearly all actives have a fitted effect of over 70% in size. On activity change, negative = viability loss: on the % scale 0 is the no-effect control and ±100 the full control effect. As to conditions: RCH-ACV NSD2 E1099K (9B) viability, CellTiter-Glo, 72 h; series mostly up to 44.9 µM.
The nature of test [4]: Primary qHTS for inhibitors of nuclear receptor binding SET domain protein 2 (NSD2) in an RCH-ACV wild type WT cells (2C) (AID 1645877). Further: nearly all actives have a fitted effect of over 70% in size. On activity change, negative = cell killing: on the % scale 0 is the no-effect control and ±100 the full control effect. The settings on record: RCH-ACV (leukaemia line) NSD2 WT (2C) viability, CellTiter-Glo, 72 h; series mostly up to 44.9 µM.
The target in test [5] is Cytochrome P450 2C9 (Homo sapiens) (UniProt P11712). As to the kind of experiment: Cytochrome P450 family 2 subfamily C member 9 (CYP2C9) small molecule antagonists: luciferase biochemical (cell-free) qHTS assay (AID 1645842; active means well fitted curve in the direction sought with a large enough effect in the repeat runs; an effect the other way counts as inactive or inconclusive; further: nearly all actives have a fitted effect of over 55% in size; further: potency means the concentration at half of the fitted maximal effect; on activity change, negative = inhibition: on the % scale 0 is the no-effect control and ±100 the full control effect). The settings on record: P450-Glo CYP2C9 enzyme assay, luciferin luminescence; series mostly up to 57.4 µM. The procedure, abridged: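 Luminescence, after 20 min with luciferin detection reagent, reflected CYP2C9 turnover during a 1 h NADPH-driven reaction at 37C. Enzyme-substrate mix contained 0.4% bovine serum albumin and was preincubated with compound 10 min at room temperature.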
Sequence of Cytochrome P450 2C9 (Homo sapiens) (P11712 whole entry, looked up): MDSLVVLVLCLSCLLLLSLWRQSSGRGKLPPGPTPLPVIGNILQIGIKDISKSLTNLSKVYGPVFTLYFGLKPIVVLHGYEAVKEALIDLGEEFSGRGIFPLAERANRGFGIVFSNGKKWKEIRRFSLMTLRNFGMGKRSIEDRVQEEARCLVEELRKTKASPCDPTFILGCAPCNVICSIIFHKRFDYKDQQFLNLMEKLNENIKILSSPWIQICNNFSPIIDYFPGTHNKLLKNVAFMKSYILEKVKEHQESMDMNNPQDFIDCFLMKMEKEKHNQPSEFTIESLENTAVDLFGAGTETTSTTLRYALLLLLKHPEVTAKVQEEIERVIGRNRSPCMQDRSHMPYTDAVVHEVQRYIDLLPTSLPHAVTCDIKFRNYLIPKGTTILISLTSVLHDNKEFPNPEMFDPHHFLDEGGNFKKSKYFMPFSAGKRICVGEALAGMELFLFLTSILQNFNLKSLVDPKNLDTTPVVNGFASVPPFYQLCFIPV

The nature of test [6]: Primary qHTS to identify inhibitors of SARS-CoV-2 cell entry (AID 1645846; calls by dose curve; further: nearly all actives have a fitted effect of over 45% in size; further: potency means the concentration at half of the fitted maximal effect). As to conditions: SARS-CoV-2 pseudovirus cell entry assay, luminescence; activity change, negative = inhibition: at 57.1 µM (top of the series) unless noted; series mostly up to 57.1 µM. The procedure, abridged:
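HEK293-ACE2 (Expi293F, stable hACE2), 1500 cells/well, o/n 37C; cpd 23 nL pin, 1 h; MLV-PP w/ SARS-CoV-2-S (Wuhan-Hu-1, Δ19 C-term); 48 h 37C; Bright-Glo luminescence; normalized vs S-PP and bald PP.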

The nature of test [7]: Confirmatory qHTS to identify inhibitors of SARS-CoV-2 cell entry (AID 1645844; calls by dose curve; further: potency means the concentration at half of the fitted maximal effect; nearly all actives have a fitted effect of over 45% in size). The settings on record: SARS-CoV-2 pseudotyped particle cell entry, luciferase. The procedure, abridged: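 Luminescence from a luciferase reporter, read 48 hr after pseudotyped-particle addition, gives entry signal, normalised to spike-bearing PP wells and bald PP lacking fusion protein wells. Cells are Expi293F stably expressing human ACE2, compound-pretreated 1 hr.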

Test [8] is described as follows: VSVG counterscreen qHTS to identify inhibitors of SARS-CoV-2 cell entry (AID 1645847; calls by dose curve; further: potency means the concentration at half of the fitted maximal effect; nearly all actives have a fitted effect of over 65% in size). The settings on record: VSV-G pseudotyped particle entry, luciferase. In short, it runs like this:
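Expi293F/hACE2 cells, overnight plating; cpd 1 h, 37C/5% CO2; + VSV-G PP (MLV pseudotyping), 48 h; supernatant removed, Bright-Glo luciferase read. Norm: VSV-G PP and bald PP wells.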

Another test addresses Papain (Carica papaya) (UniProt P00784). Kind of test: Primary qHTS assay for inhibitors of the protease papain (AID 1645873).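 Further: papain turnover of Z-FR-AMC read as the AMC fluorescence gain over 10 min; on the % scale 0 is the no-effect control and ±100 the full control effect.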 The settings on record: papain Z-FR-AMC cleavage, AMC fluorescence; series mostly up to 49.8 µM.
The target of test [9] is Rap guanine nucleotide exchange factor 3 (Homo sapiens) (UniProt O95398). As to the kind of experiment: Confirmatory qHTS for agonist of cAMP-regulated guanine nucleotide exchange factor 3 (EPAC1) (AID 1645881).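 Further: EPAC1 catalysed release of BODIPY-GDP from Rap1B seen as fluorescence loss; 100% = effect of cAMP agonist control; nearly all actives have a fitted effect of over 75% in size.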 As to conditions: EPAC1 Rap1B BODIPY-GDP exchange fluorescence; series mostly up to 154 µM.
Sequence of Rap guanine nucleotide exchange factor 3 (Homo sapiens) (O95398 whole entry, looked up): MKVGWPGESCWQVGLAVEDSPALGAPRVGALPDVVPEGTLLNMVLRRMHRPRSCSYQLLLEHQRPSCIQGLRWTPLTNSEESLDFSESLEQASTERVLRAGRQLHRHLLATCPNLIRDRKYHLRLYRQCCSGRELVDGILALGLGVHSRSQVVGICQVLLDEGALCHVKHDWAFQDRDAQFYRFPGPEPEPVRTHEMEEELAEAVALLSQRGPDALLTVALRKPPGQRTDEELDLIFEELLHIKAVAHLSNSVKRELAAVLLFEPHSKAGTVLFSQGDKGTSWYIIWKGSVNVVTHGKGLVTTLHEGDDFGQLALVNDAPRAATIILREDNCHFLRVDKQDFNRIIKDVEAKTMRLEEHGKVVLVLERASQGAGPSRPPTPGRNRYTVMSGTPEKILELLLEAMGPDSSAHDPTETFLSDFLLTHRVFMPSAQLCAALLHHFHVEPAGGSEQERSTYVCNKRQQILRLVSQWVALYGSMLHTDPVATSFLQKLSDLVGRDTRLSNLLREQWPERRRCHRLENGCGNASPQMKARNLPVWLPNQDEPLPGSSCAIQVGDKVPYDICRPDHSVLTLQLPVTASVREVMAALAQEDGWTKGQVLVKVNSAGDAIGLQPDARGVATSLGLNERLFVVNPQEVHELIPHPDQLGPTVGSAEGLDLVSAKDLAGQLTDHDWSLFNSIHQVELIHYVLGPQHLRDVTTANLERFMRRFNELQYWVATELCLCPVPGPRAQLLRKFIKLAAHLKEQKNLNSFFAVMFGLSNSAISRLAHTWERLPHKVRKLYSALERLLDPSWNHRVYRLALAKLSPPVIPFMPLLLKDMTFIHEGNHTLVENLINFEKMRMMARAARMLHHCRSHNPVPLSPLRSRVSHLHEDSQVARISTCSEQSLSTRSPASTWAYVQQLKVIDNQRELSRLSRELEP
Test [10] addresses Rap guanine nucleotide exchange factor 4 (Homo sapiens) (UniProt Q8WZA2). As to the kind of experiment: Confirmatory qHTS for agonist of cAMP-regulated guanine nucleotide exchange factor 4 (EPAC2) (AID 1645884).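 Further: nucleotide exchange releases bodipy-GDP from Rap1 and this lowers its fluorescence; on the % scale 0 is the no-effect control and ±100 the full control effect; nearly all actives have a fitted effect of over 65% in size.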 As to conditions: EPAC2 GEF activity, Rap1B-BODIPY-GDP fluorescence; series mostly up to 154 µM.
The target of test [11] is Rap guanine nucleotide exchange factor 3 (Homo sapiens) (UniProt O95398). Kind of test: Confirmatory qHTS for antagonist of cAMP-regulated guanine nucleotide exchange factor 3 (EPAC1) (AID 1645880).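 Further: plate controls were DMSO only for no effect and full effect of the ATA control for full effect; nearly all actives have a fitted effect of over 55% in size.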 As to conditions: EPAC1 Rap1B-BODIPY-GDP exchange, fluorescence; series mostly up to 115 µM. The procedure, abridged:
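Nucleotide exchange uses 100 nM EPAC1, 250 nM RAP1B-BODIPY-GDP and 50 uM GDP, with compounds in a concentration-titration series. After 5 min at room temperature, fluorescence (480 nm ex/540 nm em) is read every 5 min for 30 min. Data are normalized to control ATA and DMSO.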

The target of test [12] is Rap guanine nucleotide exchange factor 4 (Homo sapiens) (UniProt Q8WZA2). Kind of test: Confirmatory qHTS for antagonist of cAMP-regulated guanine nucleotide exchange factor 4 (EPAC2) (AID 1645885). Further: on the % scale 0 is the no-effect control and ±100 the full control effect; nearly all actives have a fitted effect of over 25% in size. As to conditions: EPAC2 Rap1B-BODIPY-GDP exchange fluorescence, biochemical; series mostly up to 114 µM.
Sequence of Rap guanine nucleotide exchange factor 4 (Homo sapiens) (Q8WZA2 whole entry, looked up): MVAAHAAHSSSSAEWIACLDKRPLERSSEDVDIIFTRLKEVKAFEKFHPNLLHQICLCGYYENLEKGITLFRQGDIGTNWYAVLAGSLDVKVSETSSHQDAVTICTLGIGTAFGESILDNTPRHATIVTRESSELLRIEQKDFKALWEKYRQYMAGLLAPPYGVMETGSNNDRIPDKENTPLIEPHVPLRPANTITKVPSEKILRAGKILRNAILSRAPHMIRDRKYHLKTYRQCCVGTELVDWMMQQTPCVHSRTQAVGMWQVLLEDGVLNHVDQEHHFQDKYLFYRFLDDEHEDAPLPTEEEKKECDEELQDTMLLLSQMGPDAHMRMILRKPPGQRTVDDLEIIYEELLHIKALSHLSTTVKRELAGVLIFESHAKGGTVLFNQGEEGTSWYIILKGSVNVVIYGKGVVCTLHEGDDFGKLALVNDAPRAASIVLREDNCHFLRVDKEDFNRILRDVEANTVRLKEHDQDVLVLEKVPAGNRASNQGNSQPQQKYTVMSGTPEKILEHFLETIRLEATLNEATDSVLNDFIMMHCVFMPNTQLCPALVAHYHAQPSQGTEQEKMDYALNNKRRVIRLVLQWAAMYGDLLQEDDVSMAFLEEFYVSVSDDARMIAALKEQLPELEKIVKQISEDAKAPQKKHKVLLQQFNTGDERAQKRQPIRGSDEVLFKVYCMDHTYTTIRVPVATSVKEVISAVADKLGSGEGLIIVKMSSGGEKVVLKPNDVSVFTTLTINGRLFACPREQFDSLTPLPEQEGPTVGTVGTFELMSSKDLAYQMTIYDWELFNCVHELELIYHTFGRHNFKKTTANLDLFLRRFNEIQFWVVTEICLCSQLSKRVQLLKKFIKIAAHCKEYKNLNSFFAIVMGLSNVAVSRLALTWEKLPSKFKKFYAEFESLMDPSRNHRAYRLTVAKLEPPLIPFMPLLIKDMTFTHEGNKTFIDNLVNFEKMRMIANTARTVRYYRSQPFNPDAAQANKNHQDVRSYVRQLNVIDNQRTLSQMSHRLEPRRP

The structures appear in SMILES notation. Inconclusive results are not listed. Activity calls are given as the source filed them. Unless noted, the call rests on the fitted dose curve; in most records, active means well fitted curve in the direction sought with a large enough effect; inconclusive means small, poorly fitted or top-dose-only effect, or another doubt; inactive means no such curve, though single readings can be large; an effect the other way counts as inactive or inconclusive.

Sequence of Papain (Carica papaya) (P00784 whole entry, looked up): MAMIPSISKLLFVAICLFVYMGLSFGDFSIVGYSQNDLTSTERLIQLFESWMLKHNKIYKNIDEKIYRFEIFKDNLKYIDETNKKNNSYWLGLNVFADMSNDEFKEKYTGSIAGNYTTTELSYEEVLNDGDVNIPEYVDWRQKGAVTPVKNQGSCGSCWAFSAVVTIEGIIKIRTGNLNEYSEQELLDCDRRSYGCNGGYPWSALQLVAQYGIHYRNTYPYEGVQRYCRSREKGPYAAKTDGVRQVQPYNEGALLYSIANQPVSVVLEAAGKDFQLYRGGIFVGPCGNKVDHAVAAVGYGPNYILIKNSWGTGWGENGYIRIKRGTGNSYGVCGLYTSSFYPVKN

Regarding `CCC1(CC)C(=O)NC(=O)N(C)C1=O`, in test [1], the compound was classed as inactive.
Turning to `CN(C(=O)Cc1ccccc1)C(CN1CCCC1)c1ccccc1` (stereo unspecified), in [2], the Potency was 0.0849 µM (active). The Potency entry in test [3] and in test [4] was “inactive” in each case.
As to `CCCC(=O)OC(C(Cl)(Cl)Cl)P(=O)(OC)OC` (stereo unspecified), the outcome in test [1] is “inactive [at 114 µM]”.
`CCc1[nH]c2ccc(OC)cc2c1CCN(C)C`: the Potency in test [2] is 1.9 µM (active). Besides, the Potency entry in test [5], in test [3] and in test [4] was “inactive” in each case.
As to `CCCCCCC(=O)O[C@H]1CC[C@H]2[C@@H]3CC[C@H]4CC(=O)C=C(C)[C@]4(C)[C@H]3CC[C@]12C`, the result in test [1] was inactive. Also, the activity change, negative = inhibition in test [6] was -7.93%.
As for `COc1cc(CCNCc2ccccc2O)c(OC)cc1C#N`, the Potency in test [2] was 1.9 µM (active); in test [5] it was 9.52 µM (active). The Potency entry in [3] and in test [4] was “inactive” in each case.
On to `COC(=O)N1CCN(C(=O)Cc2ccc(Cl)c(Cl)c2)[C@@H](CN2CCCC2)C1`, for which, in test [2], the Potency is 4.77 µM (active). The Potency result in test [5], in [3] and in test [4] was “inactive” each time.
With `O=[N+]([O-])c1ccccc1`, the activity change, negative = inhibition in [6] is -19.1%.
Consider `CCC1C(C)=NN=C(c2ccc(OC)c(OC)c2)c2cc(OC)c(OC)cc21` (stereo unspecified), for which the compound was classed as inactive in test [1]. In addition, in test [6], the Potency entry is “inactive”.
Turning to `C[C@H](NC(=O)Cc1cc(F)cc(F)c1)C(=O)N[C@@H]1N=C(c2ccccc2)c2ccccc2N(C)C1=O`, the Potency result in test [5] is “inactive”.
Consider `CC(C)CCON=O`, for which the compound was called inactive in test [1]. Also, the Potency entry in test [6] was “inactive”.
For the compound `Cn1sc(Cl)cc1=O`, the activity change, negative = inhibition in [6] was -5.28%.
As for `O=C1C2CC=CCC2C(=O)N1SC(Cl)(Cl)Cl` (stereo unspecified), the Potency is 6.74 µM (active) in test [5], 15.2 µM (active) in test [7] and 15.2 µM (active) in test [8].
Turning to `CC(=O)c1c(O)c(C)c(O)c(Cc2c(O)c3c(c(C(=O)/C=C/c4ccccc4)c2O)OC(C)(C)C=C3)c1O`, the compound was classed as inactive in test [1]. In addition, the Potency result (with Papain (Carica papaya); in test [3]; in test [4]) was “inactive” each time.
`C[C@@](O)(COc1ccc(C#N)cc1)C(=O)Nc1ccc(C#N)c(C(F)(F)F)c1`: in [5], the Potency was 1.51 µM (active). In addition, the Potency entry in test [4] was “inactive”.
Turning to `O=C(OCCN1CCCCC1)C(O)(c1ccccc1)c1ccccc1`, the activity change, negative = inhibition in [6] is -28.8%.
Consider `CC(Cc1ccccc1)NC=O` (stereo unspecified), for which the Potency entry in test [5] is “inactive”.
Consider `Cc1cc(C(=O)CN2CCCC2)c(C)n1-c1ccc(F)cc1`, for which the Potency in test [2] was 0.952 µM (active). Besides, the Potency entry in [5], in [3] and in test [4] was “inactive” in each case.
Turning to `Cc1cn(C[C@H](N)C(=O)O)c(=O)n(Cc2cc(-c3ccccc3)sc2C(=O)O)c1=O`, the Potency result in test [2], in test [5], in test [3] and in test [4] was “inactive” each time.
On to `O=C(NCNC(=O)NC1C(=O)NC(=O)N1CO)NC1C(=O)NC(=O)N1CO` (stereo unspecified), for which the Potency result in [6] is “inactive”.
With `CC(C)(C)c1cc(O)ccc1O`, the Potency in [5] is 12 µM (active). Moreover, the Potency entry in [9] and in test [10] was “inactive” each time.
`CN(C)CCc1c[nH]c2ccc(CN3CCN(C)S3(=O)=O)cc12`: the Potency entry in test [5], in test [3] and in test [4] was “inactive” each time.
Take `CCC1(C)CC(=O)NC(=O)C1`: the activity change, negative = inhibition in [6] was -21.5% [at 114 µM].
Turning to `CC[C@H](C)[C@H]1O[C@]2(C=C[C@@H]1C)C[C@@H]1C[C@@H](C/C=C(\C)[C@@H](O[C@H]3C[C@H](OC)[C@@H](O[C@H]4C[C@H](OC)[C@@H](O)[C@H](C)O4)[C@H](C)O3)[C@@H](C)/C=C/C=C3\CO[C@@H]4[C@H](O)C(C)=C[C@@H](C(=O)O1)[C@]34O)O2`, the Potency was 21.5 µM (active) in test [7], 10 µM (active) in test [6] and 12.1 µM (active) in [8].
Consider `c1ccc2sc(SNC3CCCCC3)nc2c1`, for which the activity change, negative = inhibition in test [6] is 2.84% [at 114 µM].
In the case of `COc1cc2c(cc1OC)[C@@]13CCN4CC5=CCO[C@H]6CC(=O)N2[C@H]1[C@H]6[C@H]5C[C@H]43`, the Potency entry in test [3] and in test [4] was “inactive” in each case.
Take `O=c1[nH]cc(N(CCCl)CCCl)c(=O)[nH]1`: the outcome in test [11] was inactive. The Potency entry in test [9], in test [10] and in test [12] was “inactive” in each case.
Turning to `COCC1OC(=O)c2coc3c2C1(C)C1=C(C3=O)C2CCC(=O)C2(C)CC1O` (stereo unspecified), the Potency entry in [3] and in test [4] was “inactive” each time.
With `C1=C2CCCN[C@H]2[C@@H]2C[C@H]1[C@H]1CCCCN1C2`, the Potency entry in test [3] and in [4] was “inactive” each time.
On to `N#CC(OC1OC(COC2OC(CO)C(O)C(O)C2O)C(O)C(O)C1O)c1ccccc1` (stereo unspecified), for which the Potency result in test [3] and in test [4] was “inactive” in each case.
As to `COC(=O)[C@@]12C(=O)C(C)C(=O)[C@]1(C)C(C)=C[C@H]1[C@]3(C=O)CC[C@H](OC(C)=O)C(C)(C)[C@H]3CC[C@@]12C` (stereo partly specified), the Potency entry in test [3] and in test [4] was “inactive” throughout.
As for `CC(C)=C1CC[C@]23CO[C@H](C2)[C@@](O)(C(=O)O)CCC13` (stereo partly specified), the Potency result in test [3] and in test [4] was “inactive” in each case.
As to `O=C1C[C@@H]2OCC=C3CN4CC[C@]56c7ccccc7N1[C@H]5[C@H]2[C@H]3C[C@H]46`, the Potency entry in [3] and in [4] was “inactive” each time.
As to `CC(C)C1(OO)C=C2C(=O)CC3C(C)(C(=O)O)CCCC3(C)C2CC1` (stereo unspecified), the Potency entry in test [3] and in [4] was “inactive” throughout.
On to `C[C@]12CC[C@H]3[C@@H]([C@H](O)CC4=CC(=O)CC[C@@]43C)[C@@H]1CC[C@@H]2O`, for which the Potency result in test [3] and in test [4] was “inactive” throughout.
For the compound `C=CC(C)(O)CC/C=C(\C)C(=O)O[C@H]1[C@H](O)[C@@H](CO)O[C@@H](OC(=O)[C@]23CCC(C)(C)CC2C2=CCC4[C@@]5(C)CC[C@H](O[C@@H]6O[C@H](CO[C@@H]7OC[C@H](O)[C@H](O)[C@H]7O[C@@H]7OC[C@@H](O)[C@H](O)[C@H]7O)[C@@H](O)[C@H](O)[C@H]6O)C(C)(C)C5CC[C@@]4(C)[C@]2(C)CC3)[C@@H]1OC1OC(C)C(O[C@@H]2OC[C@@H](O)[C@H](O[C@@H]3OC[C@@H](O)[C@H](O)[C@H]3O)[C@H]2O)C(O)C1O` (stereo partly specified), the activity change, negative = viability loss in test [3] was -17.9% [at 9.23 µM] (inactive). Besides, in [4], the activity change, negative = cell killing is -28.4% [at 9.23 µM] (inactive).
